In PubChem BioAssay (NCI) one finds growth data, which are given here for eight compounds.

Test systems include DU-145 prostate; K-562 leukemia; MALME-3M melanoma; MDA-MB-231 breast; RXF 393 renal; SF-268 CNS; SF-295 CNS; SF-539 CNS; UACC-257 melanoma; M14 melanoma; HCT-15 colon; HT29 colon; SNB-75 CNS; SNB-19 CNS; U251 CNS; PC-3 prostate; SK-MEL-5 melanoma; UACC-62 melanoma; LOX IMVI melanoma; SK-MEL-28 melanoma.
Test in all cases: NCI-60 one-dose screen, 48 h (100 = growth as untreated, 0 = no growth, -100 = all killed)
What all share (conditions): 10 µM unless noted

The panel holds about 83,000 compounds, 20% with a hit somewhere; the sample as a whole holds those more often.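 A percent growth of 40 corresponds to 60% growth inhibition; 0 means no net growth; -100 means all cells died. Active threshold: below 10.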 Unmarked numbers belong to inactive results. The source made the active and inactive calls.

`COc1cc(/C=C\c2cc(/C=C\c3ccc(O)c(OC)c3)n(C(=O)COc3ccc(Cl)cc3Cl)n2)ccc1O`: the growth was 16.5% in the assay on DU-145 prostate; 4.41% (active) in the assay on K-562 leukemia; 12.1% in the assay with MALME-3M melanoma; 10.1% with MDA-MB-231 breast; -9.98% (active) in the assay with RXF 393 renal; 20.2% with SF-268 CNS. Further, the growth with SF-295 CNS was 23.1%; in the assay on SF-539 CNS, 8.64% (active); with UACC-257 melanoma, 41.9%; in the assay on M14 melanoma, 4.34% (active); in the assay with HCT-15 colon, 9.52% (active); in the assay on HT29 colon, 2.93% (active). Besides, the growth is 5.12% (active) in the assay on SNB-75 CNS; 29% in the assay with SNB-19 CNS; 16.3% with U251 CNS; 10.2% in the assay on PC-3 prostate; -12.9% (active) in the assay on SK-MEL-5 melanoma; 5.87% (active) in the assay on UACC-62 melanoma. The growth with LOX IMVI melanoma was 3.79% (active); with SK-MEL-28 melanoma, 26.6%.
Consider `CC(=O)n1nc(C(=O)OC(C)C)c2cc(C)c(C)cc21`, for which the growth is 105% in the assay with DU-145 prostate; 91.1% with K-562 leukemia; 95% with MALME-3M melanoma; 102% in the assay on MDA-MB-231 breast; 118% with RXF 393 renal; 102% in the assay on SF-268 CNS. Besides, the growth with SF-295 CNS was 89.8%; in the assay with SF-539 CNS, 107%; in the assay on UACC-257 melanoma, 92.3%; in the assay with M14 melanoma it was 93.7%; in the assay with HCT-15 colon, 90.9%; in the assay with HT29 colon, 97.8%. The growth is 80.7% in the assay on SNB-75 CNS; 98.5% in the assay on SNB-19 CNS; 86.3% with U251 CNS; 74.2% with PC-3 prostate; 92% in the assay with SK-MEL-5 melanoma; 97.6% in the assay with UACC-62 melanoma. Also, the values for the growth in the assay with LOX IMVI melanoma and in the assay with SK-MEL-28 melanoma were 97% and 114%, respectively.
Regarding `COc1cc(-c2nc(SCCC(C)C)nc(Nc3ccccc3Cl)c2C#N)cc(OC)c1OC`, the growth in the assay on DU-145 prostate is 97.7%; with K-562 leukemia, 95.1%; with MALME-3M melanoma it was 105%; in the assay on MDA-MB-231 breast, 81.5%; in the assay with RXF 393 renal, 117%; with SF-268 CNS, 85.7%. Besides, the growth in the assay on SF-295 CNS was 100%; with SF-539 CNS it was 95.6%; with UACC-257 melanoma, 127%; in the assay with M14 melanoma, 96.6%; in the assay with HCT-15 colon it was 93%; with HT29 colon it was 89.1%. The growth with SNB-75 CNS was 89.3%; in the assay on SNB-19 CNS, 98.9%; in the assay on U251 CNS it was 106%; with PC-3 prostate it was 81.4%; in the assay with SK-MEL-5 melanoma, 89.2%; with UACC-62 melanoma it was 81%. In addition, the figures for the growth in the assay with LOX IMVI melanoma and in the assay with SK-MEL-28 melanoma were 101% and 98.8%, respectively.
On to `CC(=O)OCc1nc(C#N)c(N(C)C)o1`, for which the growth in the assay on DU-145 prostate was 110%; in the assay with K-562 leukemia, 99.2%; with MALME-3M melanoma, 97.8%; in the assay on MDA-MB-231 breast, 94.9%; in the assay with RXF 393 renal it was 87.6%; in the assay with SF-268 CNS it was 99.6%. For the same compound, the growth with SF-295 CNS is 108%; with SF-539 CNS it was 92.1%; in the assay with UACC-257 melanoma, 92.8%; in the assay with M14 melanoma, 99.8%; with HCT-15 colon it was 88.6%; in the assay on HT29 colon, 99.2%. The growth is 81.5% with SNB-75 CNS; 95.9% in the assay on SNB-19 CNS; 95.5% in the assay with U251 CNS; 104% with PC-3 prostate; 105% with SK-MEL-5 melanoma; 89.3% in the assay with UACC-62 melanoma. Further, the growth in the assay with LOX IMVI melanoma is 99.2%; in the assay on SK-MEL-28 melanoma, 109%.
For `C#CCOc1ccc2ncnc(Nc3ccc(NC(=O)CCl)cc3)c2c1`, the growth was 18.1% in the assay with DU-145 prostate; 0.218% (active) with K-562 leukemia; -74.5% (active) in the assay with MALME-3M melanoma; -0.398% (active) with MDA-MB-231 breast; -59.9% (active) in the assay with RXF 393 renal; -7.47% (active) in the assay on SF-268 CNS. Further, the growth with SF-295 CNS is 60.6%; in the assay on SF-539 CNS it was -81.8% (active); in the assay with UACC-257 melanoma, 38.8%; with M14 melanoma, 4.03% (active); in the assay on HCT-15 colon, -32.4% (active); with HT29 colon it was -60% (active). In addition, the growth is 42% with SNB-75 CNS; -22.2% (active) with SNB-19 CNS; -83.7% (active) in the assay on U251 CNS; 6.66% (active) with PC-3 prostate; -90.6% (active) with SK-MEL-5 melanoma; -10.1% (active) in the assay with UACC-62 melanoma. Besides, the figures for the growth in the assay with LOX IMVI melanoma and in the assay with SK-MEL-28 melanoma were -80.1% (active) and 36.2%, respectively.
As to `CCOC(=O)c1cc2c(=O)oc3ccccc3c2oc1=O`, the growth was 116% with DU-145 prostate; 122% in the assay on K-562 leukemia; 105% with MALME-3M melanoma; 101% with MDA-MB-231 breast; 99.8% in the assay on RXF 393 renal; 108% in the assay on SF-268 CNS. In addition, the growth is 110% in the assay on SF-295 CNS; 100% with SF-539 CNS; 105% in the assay on UACC-257 melanoma; 118% with M14 melanoma; 96% in the assay on HCT-15 colon; 96% in the assay on HT29 colon. Further, the growth with SNB-75 CNS was 82.1%; in the assay with SNB-19 CNS it was 105%; in the assay with U251 CNS, 91.6%; in the assay with PC-3 prostate, 69.3%; with SK-MEL-5 melanoma, 106%; in the assay on UACC-62 melanoma, 95.8%. Besides, the growth with LOX IMVI melanoma is 91.5%; with SK-MEL-28 melanoma, 116%.
`O=C(CSc1nc2sc3c(c2c(=O)n1-c1ccccc1)CCCCC3)N/N=C/c1ccc(F)cc1`: the growth in the assay on DU-145 prostate was -0.517% (active); in the assay on K-562 leukemia, 64.2%; in the assay on MALME-3M melanoma, 11.3%; with MDA-MB-231 breast it was -26.1% (active); in the assay on RXF 393 renal, 5.3% (active); in the assay with SF-268 CNS, 7.96% (active). For the same compound, the growth in the assay with SF-295 CNS is 16.9%; with SF-539 CNS it was -39.9% (active); in the assay on UACC-257 melanoma, 74.6%; with M14 melanoma, 51.6%; in the assay on HCT-15 colon, 48.6%; in the assay on HT29 colon, 26.2%. The growth is -65.4% (active) with SNB-75 CNS; 47.4% in the assay on SNB-19 CNS; 6.96% (active) in the assay with U251 CNS; 45.8% in the assay with PC-3 prostate; 50.7% in the assay with SK-MEL-5 melanoma; 83.5% in the assay with UACC-62 melanoma. The growth in the assay with LOX IMVI melanoma was 37.1%; with SK-MEL-28 melanoma it was 48.9%.
For the compound `Cc1cc(Cl)ccc1Nc1nc(C(F)(F)F)ccc1C(=O)N/N=C/c1ccc([N+](=O)[O-])cc1`, the growth was 5.82% (active) in the assay with DU-145 prostate; -1.48% (active) in the assay with K-562 leukemia; -13.5% (active) with MALME-3M melanoma; -51.5% (active) in the assay on MDA-MB-231 breast; 5.4% (active) in the assay with RXF 393 renal; 13.8% in the assay on SF-268 CNS. In addition, the growth in the assay on SF-295 CNS was -56.4% (active); in the assay with SF-539 CNS, 3.77% (active); in the assay on UACC-257 melanoma, -13.1% (active); in the assay with M14 melanoma, 26.9%; in the assay on HCT-15 colon it was -1.51% (active); in the assay on HT29 colon, -26.6% (active). For the same compound, the growth with SNB-75 CNS was -12.2% (active); in the assay on SNB-19 CNS it was 22.7%; in the assay with U251 CNS it was -13.9% (active); with PC-3 prostate it was -43.7% (active); in the assay on SK-MEL-5 melanoma, 84.7%; with UACC-62 melanoma it was 12.6%. Also, the growth in the assay with LOX IMVI melanoma is 7.3% (active); in the assay on SK-MEL-28 melanoma it was 5.64% (active).
